rTrxR1 inhibitor – inhibitors of rat thioredoxin reductase 1 | O89049 | hit rate 1% among 390,000 | Potency, µM (titrated, usually from 114 µM), actives largely listed as inhibitors | recombinant rTrxR1, NADPH fluorescence consumption, selenite substrate; note: nearly all actives have a fitted effect of over 65% in size
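Rat TrxR1 (90 nM in the dispensed reagent) was pre-reduced with 400 uM NADPH for 5 min at room temperature, then incubated with compound for 15 min. After 400 uM selenite was added, NADPH fluorescence (Ex 340/Em 450 nm) was followed for 8 min.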
A549 viability – kills or reduces viability of A549 cells in Nrf2 counter-screen | AID 504648 | hit rate 0.16% among 390,000 | Potency, µM (doses to about 46 µM), actives largely listed as inhibitors | A549 ARE-Fluc cells, CellTiter-Fluor viability, 18-24 h
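A549 ARE_Fluc cells in 5% FBS OPTI-MEM were exposed to compounds in concentration-response for 18-24 h at 37 deg C. Viability was read by CellTiter-Fluor fluorescence (Ex 405/Em 525) after 30 min, before the luciferase read.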
mIDH1 inhibitor – inhibitors of human mutant IDH1 R132H; IDH1-R132H enzyme, NADPH consumption, diaphorase/resazurin fluorescence; hit rate 0.093% among 390,000; Potency, µM (highest dose often 76.6 µM), usual class: inhibitors; note: nearly all actives have a fitted effect of over 65% in size
Target sequence (O75874 whole entry R132H, stated change not applied): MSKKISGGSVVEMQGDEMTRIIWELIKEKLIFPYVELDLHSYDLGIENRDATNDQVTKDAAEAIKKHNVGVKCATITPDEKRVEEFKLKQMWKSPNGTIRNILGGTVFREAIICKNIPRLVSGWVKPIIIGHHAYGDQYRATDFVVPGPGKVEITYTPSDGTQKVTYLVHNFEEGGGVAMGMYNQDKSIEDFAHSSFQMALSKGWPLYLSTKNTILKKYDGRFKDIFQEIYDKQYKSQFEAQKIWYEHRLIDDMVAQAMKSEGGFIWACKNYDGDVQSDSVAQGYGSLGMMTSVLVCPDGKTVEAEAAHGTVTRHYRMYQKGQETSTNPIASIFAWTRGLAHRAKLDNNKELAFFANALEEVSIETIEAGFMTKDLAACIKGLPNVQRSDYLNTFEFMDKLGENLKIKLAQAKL
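IDH1-R132H (0.5 ug/mL) preincubated 30 min with compound, then NADPH (0.016 mM) and alpha-KG (2 mM) added; 80 min at RT, pH 7.5. Remaining NADPH coupled via diaphorase/resazurin to fluorescence (540/590 nm); concentration-response curves normalized to no-enzyme control.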
Mito fusion act – inhibitors of mitochondrial division or activators of mitochondrial fusion | S. cerevisiae fusion-defective mutant growth rescue, CellTiterGlo 48 h | Potency, µM (series often up to 46.1 µM), usual class: activators | hit rate 0.23% among 320,000 | AID 485298; note: nearly all actives have a fitted effect of over 45% in size
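Compounds are tested for their ability to restore growth of mitochondrial fusion-defective yeast strains at non-permissive 37C in YPEG medium over 48 hours. Viability is quantified by luciferase luminescence.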
Nrf2 inh – Nrf2 pathway inhibition | A549 ARE-Fluc reporter, luciferase luminescence, 18-24 h | Potency, µM (doses to about 46 µM), hits mostly inhibitors | hit rate 2.1% among 360,000 | AID 504444; note: nearly all actives have a fitted effect of over 60% in size
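A549 ARE_Fluc cells (5000/well, 5% FBS OPTI-MEM) pre-incubated 2 h, then treated with compounds 18-24 h at 37C/5% CO2 in concentration-response. CellTiter-Fluor viability read first; BugLite luciferase luminescence after 15 min at room temperature gives Nrf2 activity.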
TrxR1 substrate – substrates of rat thioredoxin reductase 1; Potency, µM (doses to about 114 µM); hit rate 0.01% among 390,000; purified TrxR1 substrate turnover, NADPH consumption readout; O89049; note: nearly all actives have a fitted effect of over 50% in size
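Rat TrxR1, dispensed at 90 nM, was prereduced with 400 uM NADPH (final) for 5 min at ~22 deg C, then incubated with compound 15 min before 400 uM selenite. A first-read NADPH fluorescence drop versus no-compound background flagged substrates.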
Each line names hits and unclear results; the compound was inactive in the other large screens. The list is not random: actives were taken first. Their share in the collection is about 3.1%. Calls come from the whole dose curve; as a rule, active = well fitted curve in the direction sought with a large enough effect; inconclusive = small, poorly fitted or top-dose-only effect, or another doubt; inactive = no such curve, though single readings can be large; an effect the other way counts as inactive or inconclusive.

CCOC(=O)c1noc2ncn(CC(=O)O)c(=O)c12	none (no result: Mito fusion act)
O=S(=O)(c1ccccc1Cl)N1CCCC(c2nc(-c3cccnc3)no2)C1 (centres undefined)	Nrf2 inh 26µM
Cc1[nH]c2ccccc2c1C(=O)COC(=O)c1ccccc1SCC(=O)N1CCCC1	none (no result: A549 viability, mIDH1 inhibitor, Mito fusion act, Nrf2 inh)
CCC(CC)NC(=O)Nc1cccc(C)c1C	none
COc1ccc(C=CC(=O)c2ccc(OC)c(OC)c2O)cc1OC	none (no result: Mito fusion act)
Cc1nn(-c2ccc(F)cc2)c(-n2cccc2)c1C(=O)NCCc1ccc(Cl)cc1	Nrf2 inh inconclusive (no result: Mito fusion act)
COc1ccc2cc(CCNC(=O)c3cc4ccccc4o3)c(=O)[nH]c2c1	Nrf2 inh 10.3µM
CCOC(=O)c1ccc(NC(=S)N2CCSC2c2ccc(Br)cc2)cc1 (centres undefined)	Mito fusion act 22µM, Nrf2 inh inconclusive
CCN1C(=O)/C(=C/c2cccs2)N(C)C1=S	none
COCCNC(=O)C1(C(F)(F)F)C/C(=C\Cc2ccccc2)CCCO1 (centres undefined)	none (no result: mIDH1 inhibitor, Mito fusion act)
COc1ccccc1OCC(=O)c1[nH]c(C)c(C(C)=O)c1C	Nrf2 inh 5.2µM
O=Nc1ccc(/C=C/c2ccnc3ccccc23)cc1	none (no result: A549 viability, mIDH1 inhibitor, Mito fusion act, Nrf2 inh)
Cc1ccc(NS(=O)(=O)c2cc3c(cc2N2CCCCC2)NC(=O)CC3)cc1C	Nrf2 inh inconclusive (no result: rTrxR1 inhibitor, mIDH1 inhibitor, Mito fusion act, TrxR1 substrate)
Cc1ccc(S(=O)(=O)c2nc(-c3ccco3)oc2SC(C)c2ccccc2)cc1 (centres undefined)	none (no result: Mito fusion act)
C=CCNC(=S)Nc1ccc(Br)cc1F	rTrxR1 inhibitor inconclusive, Nrf2 inh 23µM
O=C(O)COc1ccc2nsnc2c1Cl	none
CCOC(=O)CC(C)(C)/C(C)=N/Nc1ccc([N+](=O)[O-])cc1[N+](=O)[O-]	A549 viability inconclusive, Nrf2 inh 18.4µM
Cc1ccc(C(=O)/C=C/c2ccc(-c3ccc(C)cc3)o2)cc1	rTrxR1 inhibitor 18µM
COc1ccc(C2=Nn3c(nnc3-c3ccccc3Cl)SC2)cc1OCC1CC1	A549 viability inconclusive, Nrf2 inh 21µM (no result: mIDH1 inhibitor, Mito fusion act)
Cc1ccc(CNc2cc(-c3nn4c(C)nnc4s3)ccc2C)s1	Nrf2 inh 16µM
CC(C)(C)c1ccc(-c2noc(CCC(=O)Nc3cccnc3)n2)cc1	Nrf2 inh 0.259µM
C=CCN(c1ccccc1)S(=O)(=O)c1cccc(C(=O)N2CC(C)CC(C)C2)c1 (centres undefined)	A549 viability inconclusive, Nrf2 inh 20.6µM
Cc1nc2ccn(Cc3ccco3)c(=O)c2cc1C(=O)Nc1ccc(F)cc1	none (no result: Mito fusion act)
O=C(CSc1nnc(-c2ccncc2)n1Cc1ccccc1)NC1CCCCC1	none
Cc1ccccc1Nc1nc(CSc2nnc(-c3ccoc3C)n2C)cs1	rTrxR1 inhibitor 50µM
COc1ccc(NC(=O)c2cc3c(Cl)nc4ccccc4c3s2)cc1OC	rTrxR1 inhibitor inconclusive, Nrf2 inh 10µM
CN(Cc1ccccc1)c1ccc(C=O)cc1	none (no result: A549 viability, mIDH1 inhibitor, Mito fusion act, Nrf2 inh)
Cc1nnc(SCC2=C(C(=O)O)N3C(=O)C(NC(=O)Cn4ncc(Cl)c4C)C3SC2)s1 (centres undefined)	rTrxR1 inhibitor 22.4µM
CC1=NN(c2ccccc2)C(=O)/C1=C\c1ccc(Oc2ccc([N+](=O)[O-])cc2[N+](=O)[O-])cc1	rTrxR1 inhibitor 4µM, Nrf2 inh inconclusive
Cc1cc2c(s1)c1cnn(Cc3ccc(C#N)cc3)c(=O)c1n2C	none (no result: rTrxR1 inhibitor, mIDH1 inhibitor, Mito fusion act, TrxR1 substrate)
CCCNC(=S)Nc1ccc(F)cc1F	Nrf2 inh 12µM
Cc1oc(-c2ccccc2)cc1C(=O)Nc1cccc(/C=C/C(=O)O)c1	Nrf2 inh 23µM

Compound activity (PubChem)
